From PubChem BioAssay (NCI) come the findings set out here.

Assay in all cases: NCI-60 one-dose screen, 48 h (100 = growth as untreated, 0 = no growth, -100 = all killed)
What all share (conditions): 10 µM unless noted

Experiment [1] relates to RPMI-8226 leukemia.
Experiment [2] deals with OVCAR-8 ovarian.
Experiment [3] concerns OVCAR-5 ovarian.
Experiment [4] relates to OVCAR-4 ovarian.
For experiment [5], the system named is SK-OV-3 ovarian.
The test system of experiment [6] is IGROV1 ovarian.
Experiment [7] relates to OVCAR-3 ovarian.
Experiment [8] relates to HS 578T breast.
The test system of experiment [9] is NCI/ADR-RES ovarian.
The subject of experiment [10] is T-47D breast.

Molecules are shown by their SMILES. This is part of a sample that, as a whole, favours compounds with a hit. Of some 83,000 tested, about 20% had one in any assay.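 Percent growth is the endpoint: 0 to 100 indicates growth inhibition (40 means 60% inhibition), 0 means no net growth, and negative values indicate cell death.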 Unmarked numbers belong to inactive results. Calls of active or inactive are those of the source. Rule for the calls: active = growth percent below 10; inactive = the rest.

For the molecule `CCCCn1c(=O)c(/C=C/C(=O)/C=C/c2ccc(O)c(OC)c2)cc2ccc(Cl)cc21`, the growth is -14.2% (active) in [1]; -4.03% (active) in [2]; 49.6% in experiment [3]; 26.1% in experiment [4]; 59.2% in experiment [5]; 6.29% (active) in experiment [6]. The growth in [7] was -26.2% (active); in experiment [8], 47.8%; in experiment [9] it was 14.8%; in experiment [10], 25.3%.
As to `CC(C)(C)c1nn(-c2ccccc2)c2c1COCN2Cc1ccc(Cl)cc1`, the growth in experiment [1] was 10.9%; in [2] it was 107%; in experiment [3], 90%; in [4] it was 77.2%; in experiment [5], 92.6%; in experiment [6], 117%. The growth in experiment [7] is 104%; in [8], 86.2%; in [9], 94.8%; in [10] it was 73.6%.
Regarding `C/C(=N/Nc1nc2ccccc2n1C)c1ccccn1`, the growth was -17.5% (active) in experiment [1]; 0.773% (active) in experiment [2]; 35.3% in experiment [3]; 20.8% in experiment [4]; -0.894% (active) in experiment [5]; 18% in [6]. Further, the growth in experiment [7] was 10.3%; in experiment [8] it was 44.5%; in experiment [9], -7.51% (active); in [10], 8.05% (active).
Consider `CCOC(=O)/C(=C/c1c(-c2ccccc2)[nH]c2ccccc12)C(=O)c1ccc(Cl)cc1`, for which the growth was -17.2% (active) in experiment [1]; 59.8% in [2]; 95.8% in experiment [3]; 46.8% in experiment [4]; 81.6% in experiment [5]; 98.5% in experiment [6]. Further, the growth is 38.5% in experiment [7], 63.4% in experiment [8], 45.4% in [9] and 24.9% in experiment [10].
With `COc1ccc(C(=O)c2cc(OC)c(C)c(OC)c2)cc1OC(=O)CCl`, the growth in [1] was 28.3%; in experiment [2], 25.4%; in experiment [3] it was 74.8%; in [4], 60.1%; in experiment [5], 19.4%; in experiment [6] it was 30.7%. In addition, the growth is -8.39% (active) in experiment [7], 40.5% in experiment [8], 10.5% in [9] and 43.8% in experiment [10].
Regarding `N#Cc1ccc(N2Cc3cc(Cl)ccc3OC3=C2C(=O)N(Cc2ccc(F)cc2)C3=O)cc1`, the growth in [1] was -21.8% (active); in experiment [2] it was -26.9% (active); in experiment [3] it was -1.59% (active); in experiment [4], -25.8% (active); in experiment [5] it was 102%; in [6] it was -5.53% (active). Moreover, the growth in experiment [7] was -89% (active); in [8], 27%; in experiment [9], 10.1%; in experiment [10], -70.3% (active).
In the case of `O=C1Nc2ccccc2C12C=C(c1ccccc1)Nc1c2c(-c2ccccc2)nn1-c1ccccc1` (centres undefined), the growth in [1] was 40.8%; in [2], 46.6%; in experiment [3], 73%; in experiment [4] it was 78%; in experiment [5] it was 87%; in experiment [6], 67.9%. Further, the growth in experiment [7] was 70.3%; in experiment [8], 78.9%; in [9], 66.2%; in experiment [10] it was 61.7%.
Consider `CNCc1cccc2c1OCCOCCOCCN(CCN1CCOCC1)S(=O)(=O)c1ccc(cc1)-c1cnc(N)c(n1)C(=O)N2`, for which the growth is 54.8% in experiment [1]; 62.2% in experiment [2]; 119% in [3]; 54.8% in experiment [4]; 17.3% in [5]; 47.9% in [6]. Also, the growth in experiment [7] was 49.4%; in experiment [8], 47.5%; in [9], 108%; in experiment [10], 101%.
Regarding `Nc1cc(N)c(S(=O)(=O)O)cc1N=Nc1cc([N+](=O)[O-])ccc1O`, the growth in [1] is 98.8%; in [2], 99.5%; in [3] it was 108%; in [4], 109%; in experiment [5], 93.8%; in [6] it was 106%. Also, the growth is 113% in experiment [7], 103% in experiment [8], 106% in experiment [9] and 97.2% in experiment [10].
Consider `COc1cc(/C=C/C(=O)/C=C/c2cc3ccc(Cl)cc3n(Cc3ccccc3)c2=O)ccc1O`, for which the growth is -18.8% (active) in experiment [1]; 5.61% (active) in experiment [2]; 19.4% in experiment [3]; 25.8% in experiment [4]; 37.3% in [5]; 3.2% (active) in [6]. The growth in experiment [7] is -46.4% (active); in experiment [8] it was 43.5%; in experiment [9] it was 15%; in experiment [10], 2.39% (active).
Consider `C=C1C(=O)O[C@H]2[C@H]1CC/C(COC(=O)c1cccnc1N)=C\CC[C@@]1(C)O[C@@H]21`, for which the growth in [1] is -19.2% (active); in experiment [2] it was 14.9%; in experiment [3] it was 36.1%; in experiment [4], 54.7%; in experiment [5], 71.3%; in experiment [6], 13.8%. The growth in [7] is -4.59% (active); in experiment [8] it was 28.9%; in [9], 31.9%; in experiment [10], 50.7%.
Consider `COc1ccc(Cc2nc(C#N)c(N3CCN(c4ccc(F)cc4)CC3)o2)cc1`, for which the growth is 93.3% in experiment [1]; 103% in experiment [2]; 86.7% in experiment [3]; 79.3% in experiment [4]; 89.6% in [5]; 76.8% in experiment [6]. Also, the growth in experiment [7] was 96.9%; in [8], 92.5%; in experiment [9], 95.3%; in [10], 81.2%.
On to `C#C[C@@]1(O)[C@@H](CO)O[C@@H](n2cc(F)c3c(N)ncnc32)[C@@H]1O`, for which the growth is 5.11% (active) in experiment [1]; 9.54% (active) in experiment [2]; 9.96% (active) in [3]; 4.75% (active) in experiment [4]; -7.75% (active) in experiment [5]; -17.4% (active) in experiment [6]. Besides, the growth in experiment [7] is 10.9%; in [8], 28.4%; in experiment [9] it was 4.76% (active); in [10], -13.8% (active).
Regarding `Nc1c(C(=O)Nc2ccccn2)sc2nc3c(cc12)C(=O)CCC3`, the growth in experiment [1] was 38.5%; in [2] it was 64.3%; in experiment [3], 46.9%; in [4], 56.8%; in experiment [5], 40.3%; in experiment [6], 51.3%. In addition, the growth was 3.09% (active) in [7], 1.79% (active) in experiment [8], 21.9% in [9] and 33.1% in experiment [10].
`N#Cc1c(-c2ccc(F)cc2)nc(N=Nc2c(O)[nH]c3ccc(Cl)cc23)nc1N1CCOCC1`: the growth in [1] is 80.1%; in [2], 19.1%; in experiment [3], 84.5%; in [4] it was -37.7% (active); in [5], 17.2%; in experiment [6], 29.3%. Further, the growth in [7] is 21.6%; in experiment [8] it was 15.5%; in [9] it was 16.4%; in experiment [10] it was 46.7%.
Turning to `Nc1c(C(=O)Nc2ccccc2)sc2nc3c(cc12)CN(C(=O)OCc1ccccc1)CC3`, the growth was 53.1% in [1]; 68.9% in [2]; 91.7% in experiment [3]; 75.4% in experiment [4]; 43.7% in [5]; 56.4% in experiment [6]. For the same molecule, the growth in [7] is 16%; in experiment [8] it was 53.5%; in experiment [9], 45.6%; in [10], 68.2%.
With `C#C[C@@]1(O)[C@@H](CO)O[C@@H](n2cc(Cl)c3c(N)ccnc32)[C@@H]1O`, the growth in experiment [1] is 39.9%; in experiment [2], 26.9%; in experiment [3], 111%; in experiment [4], 79.9%; in experiment [5], 95.4%; in experiment [6] it was 88.3%. Besides, the growth is 47.6% in experiment [7], 102% in experiment [8], 28.5% in experiment [9] and 93.8% in experiment [10].
Regarding `[2H]c1nc(Nc2ncc3cc(C(=O)N(C)C)n(C4CCCC4)c3n2)c([2H])c([2H])c1N1C([2H])([2H])C([2H])([2H])NC([2H])([2H])C1([2H])[2H]`, the growth in [1] is 31%; in [2], 73.8%; in experiment [3] it was 40.3%; in [4] it was 93.1%; in [5] it was 57.1%; in experiment [7], 97%. Further, the results for the growth in experiment [8], in [9] and in experiment [10] were 67.1%, 106% and 53.2%, respectively.
With `Cn1cc(-c2ccc3c(c2)ncn3-c2ccc(CC(=O)Nc3cc(C(C)(C)C)on3)cc2)cn1`, the growth is 76.8% in [1]; 41.4% in [2]; 22.8% in experiment [3]; 12.3% in experiment [4]; 7.18% (active) in experiment [5]; -27.7% (active) in experiment [6]. For the same molecule, the growth in [7] was 32.4%; in experiment [8], -7.52% (active); in [9], 38.7%; in [10], 35.5%.
With `O=C(Nc1ccc(N=Cc2ccccc2O)cc1)NC1C=c2ccccc2=CC1` (centres undefined), the growth in [1] is 94%; in [2] it was 95.9%; in [3], 103%; in [4] it was 116%; in experiment [5] it was 103%; in experiment [6] it was 108%. In addition, the growth in [7] was 99.1%; in experiment [8], 102%; in [9], 101%; in [10], 91.3%.
For the molecule `Cc1cc(NC(=O)CNc2nc(Oc3ccc(F)cc3)nc(-c3ccc(F)cc3)n2)ccc1Cl`, the growth in experiment [1] was 96.6%; in [2], 102%; in [3], 103%; in experiment [4], 105%; in experiment [5], 93.7%; in experiment [6] it was 106%. Also, the growth in experiment [7] was 116%; in [8] it was 85.8%; in experiment [9], 101%; in experiment [10] it was 91.3%.
For `COC(=O)/C=C1\SC(=Nc2ccc(F)cc2)N(CCc2c[nH]c3ccccc23)C1=O`, the growth in [1] was 93.8%; in experiment [2], 87.5%; in experiment [3], 110%; in [4] it was 106%; in experiment [5], 102%; in experiment [6], 98.5%. Further, the growth is 104% in experiment [7], 108% in experiment [8], 95.8% in experiment [9] and 91.3% in experiment [10].
As to `O=C1CCC23OC(C(O)c4ccccc4N12)C1C(Br)=NOC13` (centres undefined), the growth in experiment [1] is 98.7%; in [2] it was 103%; in experiment [3], 97.7%; in [4] it was 95.4%; in experiment [5] it was 99%; in experiment [6], 106%. Moreover, the growth in experiment [7] is 105%; in experiment [8] it was 106%; in experiment [9] it was 106%; in experiment [10] it was 102%.
As for `NCCCn1c2c(c3cc(-c4ccn[nH]4)ccc3c1=O)C(=O)c1ccccc1-2`, the growth in [1] is 51.3%; in experiment [2], 40.6%; in experiment [3], 98.8%; in [4] it was 50.3%; in experiment [5] it was 81.5%; in [6] it was 35.4%. Further, the growth in [7] was 59%; in experiment [8] it was 62.3%; in experiment [9] it was 45.8%; in [10], 73.3%.
